Results reported in PubChem BioAssay AID425 (Sanford-Burnham Center for Chemical Genomics, 2006).
“And” between values parts separate entries of the source, which are not always exact repeats. Equal entries are not always repeated. Screen size: about 110,000 compounds; about 190 (0.17%) were called active. No stated cut-off is given here; in the data, active means inhibition above about 50%; inactive means the rest. For the sample, actives were picked, then their nearest neighbours and some compounds at random. Measured potencies and affinities stand elsewhere. Some compounds were tested as several samples or in several runs, with calls that do not always agree.

target: Dual specificity protein phosphatase 6 (Rattus norvegicus) (UniProt Q64346); test: MKP-3 phosphatase inhibitors, primary screen, biochemical, rat enzyme, in vitro (AID 425); conditions: recombinant MKP-3 phosphatase activity, fluorescence; at 20 µM; stronger effect = higher value;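 further: plate controls were vehicle for no effect and reference inhibitor for full effect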
Sequence (Q64346 whole entry, looked up): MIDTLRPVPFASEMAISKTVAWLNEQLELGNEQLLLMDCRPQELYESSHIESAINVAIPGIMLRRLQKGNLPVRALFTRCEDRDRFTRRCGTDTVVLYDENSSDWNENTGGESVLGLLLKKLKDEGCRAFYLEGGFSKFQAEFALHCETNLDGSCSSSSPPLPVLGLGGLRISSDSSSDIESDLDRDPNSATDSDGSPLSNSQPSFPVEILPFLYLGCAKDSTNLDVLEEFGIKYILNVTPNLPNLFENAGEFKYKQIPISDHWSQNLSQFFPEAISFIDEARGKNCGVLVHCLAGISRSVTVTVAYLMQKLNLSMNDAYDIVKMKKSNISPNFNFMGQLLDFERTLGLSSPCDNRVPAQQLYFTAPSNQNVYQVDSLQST

Row | Structure (SMILES) | inhibition
1 | COC(=O)c1sc(=S)n(-c2cc(F)ccc2F)c1N | 10.2% (inactive)
2 | COC(=O)C(C(=O)OC)C1=C/C(=N/S(=O)(=O)c2ccc(C)cc2)c2ccccc2C1=O | 1.7% (inactive)
3 | Cn1c(CCNC(=O)c2ccccc2F)nnc1SCc1nc2ccccc2c(=O)[nH]1 | -5.4% (inactive)
4 | CCCCNCCCOc1ccccc1CC | -0.3% (inactive)
5 | Cc1ccc2c(c1)C1C=CCC1C(C(=O)O)N2 (centres undefined) | 40.3% (inactive)
6 | Oc1ccc(Br)cc1C=Nc1ccc(Cl)c2cccnc12 | 14.2% (inactive)
7 | O=C(NCCNc1ccc([N+](=O)[O-])cc1Cl)c1ccccc1Cl | 1.6% (inactive)
8 | Cc1ccc(C)c(S(=O)(=O)/N=C2\C=CC(=O)c3ccccc32)c1 | 63.5% (active)
9 | Cc1cc(C)cc(N2C(=O)NC(=O)/C(=C\c3ccc([N+](=O)[O-])o3)C2=O)c1 | 25.1% (inactive)
10 | COc1ccc(C2CC(=O)C3=C(C2)Nc2ccccc2NC3c2cccs2)cc1 (centres undefined) | 3.6% (inactive)
11 | O=c1c2ccc(Br)c3cccc(c32)c2nc3cccc4cccc(c43)n12 | 2.3% (inactive)
12 | COc1ccc(-c2cc(C(=O)N/N=C(\C)c3ccc([N+](=O)[O-])cc3)[nH]n2)cc1 | 4% (inactive)
13 | N#Cc1ccc(N=Cc2cccc(O)c2O)cc1 | -1.9% (inactive)
14 | CCn1cc(C(=O)NC2CCCC2)c(=O)c2cc(S(=O)(=O)N3CCOCC3)ccc21 | 3.9% (inactive)
15 | O=c1/c(=C\c2ccc(-c3cccc(Cl)c3)o2)sc2nc3ccccc3n12 | 0.1% (inactive)
16 | CCOc1ccccc1C=Nc1ccc(O)cc1 | 116% (active)
17 | O=C1C(=O)c2ccccc2C(Cl)=C1Cl | 23% (inactive)
18 | CNc1ccc2c(O)cc(S(=O)(=O)O)cc2c1 | 65.1% (active)
19 | CCOc1ccc(N2C(=O)/C(=C/c3ccc(N(CC)CC)o3)C(=O)NC2=S)cc1 | -0.2% (inactive)
20 | Cc1ccc(C)c(Nc2nc3c(s2)CCCC3)c1 | -4% (inactive)
21 | Cc1ccc(S(=O)(=O)Cc2ccc(C(=O)N3CCN(c4ccc(F)cc4)CC3)o2)cc1 | -8.1% (inactive)
22 | CN1C(=O)/C(=C\c2cc(Br)ccc2OCc2ccccc2)SC1=S | 2.6% (inactive)

Row | Structure (SMILES) | inhibition
23 | O=[N+]([O-])c1ccc(C2Nc3ccc([N+](=O)[O-])cc3C3C=CCC32)cc1 (centres undefined) | 6.6% (inactive)
24 | O=C(/C=C/c1ccc2c(c1)OCO2)NC1CC2CCC1C2 (centres undefined) | 3.3% (inactive)
25 | CC1(C(=O)O)CCC(C(=O)N2CCOCC2)C1(C)C (centres undefined) | -3.7% (inactive)
26 | O=C1NC(=S)S/C1=C\c1ccc(-c2ccc(Cl)c(C(=O)O)c2)o1 | 10.9% (inactive)
27 | CC(C)c1ccc(N2C(=O)NC(=O)/C(=C/c3ccc(Br)o3)C2=O)cc1 | 58.6% (active)
28 | Cc1ccc(S(=O)(=O)/N=C2/C=C(Sc3nnnn3-c3ccccc3)C(=O)c3ccccc32)cc1 | 27.3% (inactive)
29 | O=C(O)c1cccc(N2C(=O)c3ccc4c5c(ccc(c35)C2=O)CC4)c1 | 71.8% (active)
30 | CN(C(=S)Nc1ccccc1)c1ccccc1 | 50.8% (active)
31 | CCOc1ccc(N2C(=O)/C(=C/c3ccc(OCc4cccc(C(=O)O)c4)cc3)C(=O)NC2=S)cc1 | -1.9% (inactive)
32 | Cc1ccc(/C(O)=C(\C#N)c2nc3ccccc3[nH]2)cc1 | 5.3% (inactive)
33 | COc1cccc(C(=O)Nc2ccc(OC(F)(F)F)cc2)c1 | 3.1% (inactive)
34 | O=C(O)c1cccc2c1NC(c1cccc(Cl)c1Cl)C1CC=CC21 (centres undefined) | 27.8% (inactive)
35 | CCN1C(=O)N(COC(C)=O)C2C1N(COC(C)=O)C(=O)N2CC (centres undefined) | 3.5% (inactive)
36 | COc1ccc(S(=O)(=O)N=C2C=CC(=NS(=O)(=O)c3ccc(OC)cc3)C=C2)cc1 | 1.8% (inactive)
37 | Nc1ccc(S(=O)(=O)O)c2cccc(O)c12 | 29.8% (inactive) and 64.8% (active)
38 | O=C1C(Nc2ccc(Cl)cc2)=C(N2CCCCC2)C(=O)c2ccccc21 | 55.2% (active)
39 | COc1ccccc1/C=C/C=N/NC(=O)CSc1nc2ccccc2n1C | 1.8% (inactive)
40 | O=C1NC(=O)/C(=C\c2cc3c(cc2Br)OCO3)S1 | 1.1% (inactive)
41 | C/C(=N\NC(=O)C1(C)CC1(Br)Br)c1ccc(Br)s1 (centres undefined) | 0.4% (inactive)
42 | Cc1ccc(/C(O)=C2\C(=O)C(=O)N(CCCC(=O)O)C2c2ccccc2)cc1 (centres undefined) | 2.5% (inactive)
43 | O=C(Nc1nncs1)c1cc(-c2ccccc2Cl)nc2ccccc12 | 1.9% (inactive)
44 | Cc1ccc(S(=O)(=O)Nc2cc(Sc3nc4ccccc4[nH]3)c(O)c3ccccc23)cc1 | 8.1% (inactive)

Row | Structure (SMILES) | inhibition
45 | Cc1ccc(S(=O)(=O)N=C2C=CC(=O)C=C2)c(C)c1 | 7.6% (inactive)
46 | Cc1ccc(C)n1-c1cc(C(=O)O)ccc1O | 32.6% (inactive)
47 | CCc1ccc(N2C(=O)/C(=C/c3ccc(I)o3)C(=O)NC2=S)cc1 | 104% (active)
48 | CC(C)CSc1nc2c(c(=O)[nH]c(=O)n2C)n1CC(O)COc1cccc2ccccc12 (centres undefined) | -2.5% (inactive)
49 | O=C(O)C1Nc2ccc3ccccc3c2C2C=CCC12 (centres undefined) | 91.5% (active)
50 | O=C1NC(=S)N/C1=C/c1ccc(-c2cccc(Br)c2)o1 | 0.8% (inactive)
51 | COc1cc2c(C#N)c(N3CCOCC3)nc(N)c2c(N)n1 | -5.5% (inactive)
52 | COc1ccccc1/C=C1/C(=O)NC(=O)N(c2ccccc2OC)C1=O | -1.2% (inactive)
53 | Cc1c(C#N)c2nc3ccccc3n2c(=O)/c1=C\c1c(O)n(-c2ccc(Br)cc2)[nH]c1=O | 2.8% (inactive)
54 | O=C1NC(=S)N(c2ccc(F)cc2)C(=O)/C1=C/c1ccc(F)cc1 | -0.1% (inactive)
55 | COc1ccc(Cl)cc1NC(=O)c1cc2nc(-c3ccccc3)cc(C)n2n1 | 63.8% (active)
56 | O=C(c1cn(-c2ccccc2)nc1-c1ccc(F)cc1)N1CCOCC1 | -13.6% (inactive)
57 | CCc1ccc(O)c(N=Cc2cc(Br)cc(Br)c2O)c1 | 1.5% (inactive)
58 | COc1cccc(-c2cc(C(=O)Nc3c(C)nn(Cc4ccccc4)c3C)no2)c1 | 0.1% (inactive)
59 | O=C1CCCC2=C1C(c1ccc(Cl)cc1)Nc1ccccc1N2 (centres undefined) | 0.4% (inactive)
60 | O=c1[nH]c(=S)n(-c2cccc(Cl)c2)c(O)c1/C=C1/C=CC=N1 | 9% (inactive)
61 | C/C(O)=C\C(N)=N/c1nc(C)cc(C)n1 | 2.7% (inactive)
62 | CCOC(=O)C1=C(C)N=c2s/c(=C\c3ccc(OCC)cc3)c(=O)n2C1c1ccccc1 (centres undefined) | 2.8% (inactive)
63 | O=c1oc2cc(O)c([N+](=O)[O-])cc2cc1-c1csc(-c2ccc(Cl)cc2)n1 | 6.8% (inactive)
64 | CCOc1ccc(C(=O)NCc2ccc3c(c2)OCO3)cc1 | -3% (inactive)
